In the library only some 21% were active in any assay of this set; here they are far more common.
Cycloheximide cs – counter-screen hit for Shiga toxin inhibitors, cycloheximide; cell reporter, cycloheximide protein synthesis inhibition counterscreen; max response, %; 300,000 tested, 12% active; AID 2314; in the data active = max response mostly above about 13%, no sharp cut-off; inactive = mostly below about 14%; also: read at 38.3 µM for the half of the compounds with a filed dose; 0% is about no effect
SARS PLpro yeast – blocks SARS-CoV papain-like protease in a yeast assay; Potency, µM (top dose mostly 32.9 µM), for inactives: top-dose activity, positive = growth rescue, usual class: activators; AID 485353; 330,000 tested, 0.19% active; S. cerevisiae expressing SARS-CoV PLpro, growth rescue; also: potency is read from the fitted curve at half-maximal effect; 0% is about no effect; nearly all actives have a fitted effect of over 55% in size
Pf growth 96h – P. falciparum growth inhibition at 96 hours; P. falciparum luciferase reporter growth, 96 h; Potency, µM (top dose mostly 28.7 µM), for the others: top-dose activity change, negative = inhibition, hits mostly inhibitors; 320,000 tested, 6.9% active; AID 504834; active = well fitted inhibition curve with a large enough effect; inconclusive = small, poorly fitted or top-dose-only effect, or another doubt; inactive = no such curve, though single readings can be large or run the other way; also: potency is read from the fitted curve at half-maximal effect; % is scaled to controls: 0 for no effect and ±100 for the full control effect
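Readout is luminescence from an integrated firefly luciferase in P. falciparum. Red cells, 2% hematocrit and 0.05% parasitemia final, were cultured with compound through two parasite generations (96 hours) at 37 C, 5% CO2.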
Pf growth 48h – P. falciparum growth inhibition at 48 hours (one generation); P. falciparum luciferase growth in erythrocytes, 48 h; Potency, µM (titrated, usually from 28.7 µM), for the others: top-dose activity change, negative = inhibition, usual class: inhibitors; 310,000 tested, 5.9% active; AID 504832; active = well fitted inhibition curve with a large enough effect; inconclusive = small, poorly fitted or top-dose-only effect, or another doubt; inactive = no such curve, though single readings can be large or run the other way; also: potency is read from the fitted curve at half-maximal effect; % is scaled to controls: 0 for no effect and ±100 for the full control effect
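Growth was read as firefly luciferase luminescence after a 48 h, 37 C, 5% CO2 exposure of compounds to reporter-bearing P. falciparum cultures (0.1% parasitemia, 2% hematocrit final) in Albumax-supplemented RPMI 1640.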
Shiga toxin inh – inhibitors of Shiga toxin in Vero cells. AID 2315. 290,000 tested, 9.2% active. Vero cells, Shiga toxin protein synthesis inhibition reporter. inhibition, % at 38.7 µM; in the data active = inhibition mostly above about 28%, no sharp cut-off; inactive = mostly below about 43%; also: 0% is about no effect
NS1 inh – blocks influenza NS1 protein function; 270,000 tested, 0.4% active; AID 2326; Potency, µM (series often up to 46.1 µM), for inactives: top-dose activity, positive = more growth; also: potency is read from the fitted curve at half-maximal effect; actives are rising curves; nearly all actives have a fitted effect of over 50% in size
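OD600 was taken as the measure of yeast growth restored by compound in an NS1-expressing S. cerevisiae strain. Cells had been washed out of glucose medium and diluted 1:100 into galactose -URA medium, pH 6.0.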
* hit, by the source's call; u = inconclusive; x = not tested or not shown. Unless noted, calls follow the shape of the full dose curve.

SMILES	Cycloheximide cs	SARS PLpro yeast	Pf growth 96h	Pf growth 48h	Shiga toxin inh	NS1 inh
Cc1noc(C)c1COC(=O)c1csc2c1CCCC2	x	5%	2%	-1%	x	x
Cc1cc(C(=O)N2CCN(C(c3ccccc3)c3ccccc3)CC2)on1	-6	-9%	4%	x	-2	-155%
O=[N+]([O-])C(=C1SCCS1)C(=C(Cl)Cl)N1CCCCC1	-4	-7%	27%	-13%	-19	x
CCc1cc(=O)oc2c(C)c(OC(C)C(=O)NCCCn3ccnc3)ccc12 (stereo not drawn)	-3	-10%	u	-15%	-1	3%
CN(C)c1ccc(C(=C2C=CC(=[N+](C)C)C=C2)c2c(O)c(S(=O)(=O)O)cc3cc(S(=O)(=O)O)ccc23)cc1	x	x	x	x	x	-3%
Cc1ccc(C(c2nnnn2CC2CCCO2)N2CCN(c3cccc(C)c3C)CC2)cc1 (stereo not drawn)	4	-6%	x	13µM*	-10	-62%
Cc1cc(N2CCN(c3ccccn3)CC2)n2cc(-c3ccccc3)nc2n1	-1	-1%	6.6µM*	13µM*	8	-14%
C=CCn1c(Cc2cccs2)nnc1SCC(=O)c1ccc(F)cc1	15*	-3%	-33%	1%	29	-10%
CCCC(=O)OCC(=O)Nc1ccc(N=Nc2ccccc2)cc1	62*	-61%	415%	246%	84*	-20%
CCOc1cccc(-c2c(C(=O)N/N=C/c3ccc(Br)cc3)nnn2-c2nonc2N)c1	-4	-3%	2.6µM*	u	-2	2%
COc1ccccc1NS(=O)(=O)c1cc(NC(=S)NCCN2CCOCC2)ccc1N1CCOCC1	-2	5%	15µM*	u	-15	14%
COCCCNC(=O)C1=CCN(S(=O)(=O)c2ccc(OC)cc2)CC1	-11	-4%	-28%	10%	19	2%
Cc1ccc(S(=O)(=O)NNC(=O)Nc2ccccc2F)c(C)c1	5	0%	-11%	15%	16	7%
O=S(=O)(c1ccc(Br)cc1Cl)N1CCCN(c2ccc(C(F)(F)F)cn2)CC1	x	-11%	x	x	x	x
CC(C)(C)NS(=O)(=O)c1ccc(NC(=S)NC(=O)C2CCC2)cc1	7	7%	u	11%	2	15%
Clc1ccccc1Nc1nc(-c2ccncc2)nc2ccccc12	-5	-6%	u	13µM*	-14	-6%
CC(=O)Nc1ccccc1/C=C/c1ccc2c(C)ccc(O)c2n1	17*	2%	-23%	19%	18	3%
Cc1cccc(NC(=O)NCc2ccc3c(c2)OCO3)c1	39*	-4%	u	132%	79*	-3%
Cc1cccc(C)c1-n1nnnc1C(C)(C)N1CCN(N=O)CC1	-2	-1%	u	-18%	-9	0%
CCc1nnc(NC(=O)c2ccc(Br)o2)s1	1	3%	5.9µM*	21%	-2	-8%
CC(C)c1ccc(OCC(=O)Nc2ccc(OC(F)(F)F)cc2)cc1	4	-9%	u	-18%	-25	4%
COc1ccccc1-c1cc2nc(C)c(CCC(=O)NCc3ccco3)c(C)n2n1	14	-8%	u	u	3	-2%
O=C(CCc1nc2ccccc2s1)N1CCN(S(=O)(=O)c2cccs2)CC1	12	-3%	13µM*	u	39	-8%
NC(=O)c1cnn(-c2ccc3ccccc3c2)c1N	24*	1%	155%	102%	39	x
COc1ccc(NC(=O)Nc2cnccn2)cc1	36*	-2%	68%	61%	48*	0%
SMILES	Cycloheximide cs	SARS PLpro yeast	Pf growth 96h	Pf growth 48h	Shiga toxin inh	NS1 inh
CN(C)S(=O)(=O)c1ccc(C(=O)Nc2ccc(CCC(=O)N3CCCC3)cc2)cc1	-2	11%	-2%	u	-4	-5%
COc1ccc(SC[C@H](Cc2ccccc2)N2CCN(C)CCC2=O)cc1	-5	1%	10µM*	13µM*	-3	1%
COc1cc2c(cc1OC)C(c1cccs1)N(C(=O)c1ccc(S(=O)(=O)N(C)C)cc1)CC2 (stereo not drawn)	9	3%	13µM*	10µM*	-1	-3%
COc1ccc(C(C)=O)cc1CS(=O)(=O)CC(=O)NCCc1c[nH]c2ccccc12	x	-8%	10µM*	5.2µM*	x	x
CCOc1ccc(Nc2nc(N)nc(CCl)n2)cc1	43*	-1%	u	u	59*	5%
COc1ccc(CN(C)Cc2c(O)ccc3ccccc23)cc1	9	-1%	26%	u	3	-4%
O=C(O)c1cc(S(=O)(=O)NCc2ccco2)c(Cl)cc1Cl	-5	u	u	x	-11	-5%
CCN(CC)c1ccc(/C=N/NC(=S)NCc2ccccc2)cc1	-5	12%	9.3µM*	13µM*	-9	0%
CNc1c([N+](=O)[O-])cnn1-c1ccc(C)cc1	0	0%	u	3.3µM*	17	-6%
CCOc1ccccc1CNC(=O)Cn1nc(C)c2c(C)n(-c3ccc(C)cc3)nc2c1=O	11	17%	u	-18%	15	9%
CCNC(=O)CSc1nc2cc(OC)c(OC)cc2c(=O)n1CCC1=CCCCC1	0	-4%	59%	u	33	2%
Cc1ccc2cccc(OCC(=O)c3cc(C)n(Cc4ccco4)c3C)c2n1	25*	2%	u	13µM*	101	x
O=C1C(Cl)=C(N2CCC(C(=O)O)CC2)C(=O)c2ccccc21	1	-3%	12µM*	12µM*	-8	6%
Cc1ccc(CSc2nc3nc(C)cc(C)c3c(=O)[nH]2)cc1	12	-2%	12%	14%	-18	x
O=C(N/N=C1/CC2C=CCC12)c1ccc(Br)o1 (stereo not drawn)	74*	-8%	-15%	35%	75*	13%
CCNc1ccc(P(=O)(c2ccccc2)c2ccccc2)cc1	-3	0%	-4%	0%	6	13%
COC(=O)COc1ccc(Oc2nc(SC)nc(N(C)C)n2)nn1	-6	0%	x	4%	-21	1%
O=C(NCCc1nc2ccccc2n1Cc1ccccc1F)c1ccc(F)cc1	-6	x	x	x	-10	x
Cc1cccc(N2CCN(C(=O)COc3cc(=O)n(C)c4ccccc34)CC2)c1C	-2	-5%	u	12µM*	-6	-52%
